Laboratory results from PubChem BioAssay (NCI).
This is part of a sample that, as a whole, favours compounds with a hit. Of some 83,000 tested, about 20% had one in any assay.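 Cell lines were cultured in 96-well plates, exposed to a single compound concentration, and assessed for percent growth 48 hours later.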 Unmarked numbers belong to inactive results. Calls of active or inactive are those of the source. The calls were made as follows: active = growth percent below 10; inactive = the rest.

Assays:
Test in all cases: NCI-60 one-dose screen, 48 h (100 = growth as untreated, 0 = no growth, -100 = all killed)
Conditions in all cases: 10 µM unless noted
DU-145 prostate = system: DU-145 prostate
K-562 leukemia = system: K-562 leukemia
MALME-3M melanoma = system: MALME-3M melanoma
MDA-MB-231 breast = system: MDA-MB-231 breast
RXF 393 renal = system: RXF 393 renal
SF-268 CNS = system: SF-268 CNS
SF-295 CNS = system: SF-295 CNS
SF-539 CNS = system: SF-539 CNS
UACC-257 melanoma = system: UACC-257 melanoma
M14 melanoma = system: M14 melanoma
HCT-15 colon = system: HCT-15 colon
HT29 colon = system: HT29 colon
SNB-75 CNS = system: SNB-75 CNS
SNB-19 CNS = system: SNB-19 CNS
U251 CNS = system: U251 CNS
PC-3 prostate = system: PC-3 prostate
SK-MEL-5 melanoma = system: SK-MEL-5 melanoma
UACC-62 melanoma = system: UACC-62 melanoma
LOX IMVI melanoma = system: LOX IMVI melanoma
SK-MEL-28 melanoma = system: SK-MEL-28 melanoma

SMILES	growth (DU-145 prostate)	growth (K-562 leukemia)	growth (MALME-3M melanoma)	growth (MDA-MB-231 breast)	growth (RXF 393 renal)	growth (SF-268 CNS)	growth (SF-295 CNS)	growth (SF-539 CNS)	growth (UACC-257 melanoma)	growth (M14 melanoma)	growth (HCT-15 colon)	growth (HT29 colon)	growth (SNB-75 CNS)	growth (SNB-19 CNS)	growth (U251 CNS)	growth (PC-3 prostate)	growth (SK-MEL-5 melanoma)	growth (UACC-62 melanoma)	growth (LOX IMVI melanoma)	growth (SK-MEL-28 melanoma)
CCOC(=O)[C@@H](C)C[C@H](Cc1ccccc1)NC(=O)c1csc([C@@H](C[C@H](C(C)C)N(C)C(=O)[C@@H](NC(=O)[C@H]2CCCCN2C)C(C)(C)C)OC(C)=O)n1	2.47% (active)	5.06% (active)	62.4%	-5.5% (active)	23.8%	24.9%	-8.4% (active)	-13.6% (active)	41.7%	-14.6% (active)	7.37% (active)	0.339% (active)	11.9%	24%	14.7%	21.1%	-46.2% (active)	27%	10.1%	51.2%
CC1=C2[C@@H](CC1)[C@]1(C)O[C@@](C(C)C)(C[C@H]1O)[C@H]2OC(=O)C1CC1c1ccccc1 (some centres undefined)	106%	84.6%	92.2%	78.2%	99.4%	86.1%	92.1%	94.6%	103%	90.9%	89.8%	103%	88%	102%	84.3%	56.9%	85.4%	75.6%	93.3%	105%
C=CC[Se]C(=O)c1ccccc1OC(C)=O	1.76% (active)	46.8%	30.9%	-25.5% (active)	-21% (active)	27.1%	-29.4% (active)	-82.4% (active)	5.44% (active)	-6.78% (active)	17.8%	14.4%	-65.1% (active)	-23.2% (active)	-44% (active)	-28.3% (active)	-35.7% (active)	-15.2% (active)	21.7%	4.12% (active)
c1cnc2[nH]cc(-c3csc(-c4cn(CCCCN5CCOCC5)c5ccccc45)n3)c2c1	70%	-38.7% (active)	-25% (active)	32.8%	53.7%	49.7%	53.9%	80.8%	67.8%	-49.9% (active)	5.17% (active)	-44.6% (active)	35.4%	57.5%	20%	25.9%	51.2%	68.9%	20.8%	-71.1% (active)
CS(=O)(=O)CCN1CC2CCCC(C2)C1	102%	113%	111%	105%	107%	102%	108%	100%	104%	98.6%	99.5%	96.7%	94.1%	99.8%	101%	90.1%	104%	102%	104%	105%
C/C(=C\c1cc(C(F)(F)F)nn1CCNC(=O)OC(C)(C)C)[C@@H]1C[C@@H]2O[C@]2(C)CCC[C@H](C)[C@H](O)[C@@H](C)C(=O)C(C)(C)[C@@H](O)CC(=O)O1	63.2%	31.9%	70%	58.8%	53.2%	60.4%	75.5%	57.5%	83.5%	50.1%	39.5%	23.6%	37.2%	65.4%	61.4%	32%	38.8%	40.7%	55.9%	79.2%
COc1cc([C@@H]2c3cc4c(cc3[C@H](OC(C)=O)[C@H]3COC(=O)[C@@H]23)OCO4)cc(OC)c1OC	3.27% (active)	11.2%	57.1%	8.36% (active)	52%	33%	-15.7% (active)	-33.4% (active)	49.2%	-15.2% (active)	11.8%	1.62% (active)	4.62% (active)	–	8.16% (active)	15%	-20.9% (active)	18.5%	27.3%	48.6%
C1CCC2(CC1)OOCNCOO2	111%	-35.4% (active)	110%	120%	116%	97.3%	97.4%	101%	98.5%	100%	99.3%	97.7%	–	113%	105%	98%	93.5%	113%	-76.6% (active)	110%
CC[C@H](C)[C@H](NC(=O)C12C3C4C1C1C2C3C41NC(C)=O)C(=O)N(C)[C@H](C[C@@H](OC(C)=O)c1nc(C(=O)N[C@@H](Cc2ccccc2)C[C@H](C)C(=O)OC)cs1)C(C)C (some centres undefined)	1.99% (active)	8.82% (active)	58.6%	22.1%	41.9%	27.5%	13%	5.34% (active)	44.2%	1.02% (active)	24.8%	4.53% (active)	38.6%	56.1%	9.8% (active)	11.3%	-13.4% (active)	–	14.9%	59.6%
O=C(CC1(O)C(=O)N(Cc2ccccc2)c2ccc(Br)cc21)c1ccc(C(=O)NCC2CCC3(CC2)OOC2(CCCCC2)OO3)cc1 (centres undefined)	-98.8% (active)	-5.58% (active)	-68.1% (active)	-73.9% (active)	-76.5% (active)	-1.12% (active)	29.3%	-85.1% (active)	57%	41.9%	2.73% (active)	-65.5% (active)	15%	56.1%	-85.4% (active)	-36.3% (active)	–	80.7%	-79.7% (active)	77.4%
CCn1c2ccccc2c2cc(C(=O)c3cccc4c3CCCN4)ccc21	102%	101%	107%	98.1%	104%	102%	103%	111%	113%	96.9%	104%	113%	91.6%	97.6%	106%	108%	–	92.2%	94.4%	103%
COc1ccc2c(c1)c(-c1nc(-c3c[nH]c4ncccc34)cs1)cn2CCN1CCOCC1	45.3%	38.3%	71%	51%	53.7%	60.9%	62%	48.2%	92.1%	49.4%	31.4%	45.8%	49.7%	67%	45.6%	34.1%	25.4%	–	45.4%	68.4%
Cc1ccc(N2COOC3(OOC2)C2CC4CC(C2)CC3C4)cc1	109%	72.6%	110%	112%	115%	97.9%	95.5%	96.5%	95.3%	97.8%	96.6%	97.5%	–	106%	96.1%	93.5%	90.5%	109%	-61.6% (active)	103%
COc1ccc(NC([Se])=NC23CC4CC(CC(C4)C2)C3)cc1	2.16% (active)	12.3%	-18.5% (active)	-44.4% (active)	-41% (active)	38.5%	-23.6% (active)	-6.89% (active)	-45.5% (active)	-6.57% (active)	9.68% (active)	5.56% (active)	–	15.7%	-31% (active)	7.99% (active)	-85.5% (active)	-24.3% (active)	3.59% (active)	13.2%
C/C1=C/C(=O)O[C@@H]2C[C@@H](CC[C@H](C)/C=C\C=C\CC1)O[C@@](O)([C@@H]1CSC(=O)N1CO)C2	22.9%	22.2%	14%	13.7%	-35.4% (active)	-37.7% (active)	13.5%	-3.61% (active)	13.9%	34.5%	46.6%	8.8% (active)	-41.5% (active)	–	5.44% (active)	–	29.5%	29.2%	7.38% (active)	-31.7% (active)
CCn1c2ccccc2c2cc(C(=O)c3ccc(C)c4ccccc34)ccc21	17.9%	4.51% (active)	74.4%	26.4%	15%	19.8%	11.6%	-5.79% (active)	36.9%	2.37% (active)	15.7%	-7.41% (active)	51%	20.7%	10.3%	18.7%	–	1.49% (active)	1.21% (active)	17.9%
